Data from PubChem BioAssay (NCATS).
Results filed as inconclusive are left out. Values without a mark were called inactive. Active and inactive are the calls of the source. Calls come from the whole dose curve; as a rule, active = well fitted curve in the direction sought with a large enough effect; inconclusive = small, poorly fitted or top-dose-only effect, or another doubt; inactive = no such curve, though single readings can be large; an effect the other way counts as inactive or inconclusive.

What follows are molecules tested against Aldehyde dehydrogenase, mitochondrial (Homo sapiens) (UniProt P05091) (assay: qHTS for Inhibitors of the Aldehyde Dehydrogenase Family (ALDH2) Primary screen (AID 2061308;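 note: plate controls were vehicle for no effect and reference inhibitor for full effect; nearly all actives have a fitted effect of over 55% in size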)). Conditions: ALDH2 enzyme inhibition qHTS, 1536-well; series mostly up to 56 µM; activity change, negative = inhibition: at the top concentration.

In order of falling “activity change, negative = inhibition” value:
1. CC(=O)c1ccc(-c2csc(N3CCC(C(N)=O)CC3)n2)cc1  91.1%
2. CC(C)(C)OC(=O)Cc1nnc(-c2nc3ccccc3[nH]2)s1  19.6%
3. CCN(CC)CCn1c(-c2ccccc2)nc2c(NCCOC)nc(C)nc21  12.5%
4. CNc1nc(-c2cccc3ccccc23)ccc1C#N  10.7%
5. O=C(Nc1ccc(-c2nc3ccccc3[nH]2)cc1)c1ccc2sccc2c1  7.58%
6. COc1ccc(NS(=O)(=O)c2ccccc2C(=O)O)cc1  5.47%
7. COc1ccc(Cn2ncc3c4sc(C)cc4n(C)c3c2=O)cc1F  4.95%
8. CNc1nc(C#N)c(-c2cccc3ccccc23)o1  4.12%
9. COc1ccc(NC(=O)c2cnn3c(C)cc(C)nc23)cc1OC  3.36%
10. CCC[C@@H]1C[C@@H](C(=O)N[C@H](C(C)Cl)[C@H]2O[C@H](SC)[C@H](O)[C@@H](O)[C@H]2O)N(C)C1 (stereo not given in full)  2.37%
11. CCC(CC)C(=O)NCCc1nc2ccccc2n1CCOc1ccc(C)cc1  0.438%
12. COC/C=C/c1cc(F)c(S(=O)(=O)N2CCN(S(=O)(=O)c3ccc4c(c3)OCCO4)CC2)cc1F  -0.442%
13. NC(=O)C1CCN(c2nc(-c3ccccc3Cl)cs2)CC1  -3.44%
14. COc1cccc(NS(=O)(=O)c2ccc(C)cc2)c1C(=O)Nc1nc(-c2ccccc2)cs1  -4.62%
15. O=C1c2ccccc2C(=O)N1c1ccccc1O  -7.64%
16. O=C(OCC#CCSc1nnc(-c2ccc3ccccc3c2)o1)c1cc2ccccc2s1  -7.72%
17. Cc1cc(C(=O)Nc2ccc(NC(=O)Cc3ccc(Cl)c(Cl)c3)cc2)no1  -10.8%
18. Cc1nc(CNc2ncnc3ccc(-c4ccc(CO)o4)cc23)cs1  -14.5%
19. O=S(=O)(NCC1CC1)c1ccc(Nc2nccc(N3CCCc4cc(O)ccc43)n2)cc1  -17.7%

For `C[C@@H]1CC[C@]2(C(=O)O)CC[C@]3(C)C(=CCC4[C@@]5(C)C[C@@H](O)[C@H](O)[C@@](C)(CO)C5CC[C@]43C)C2[C@H]1C` (stereo not given in full), the “activity change, negative = inhibition” value was 0.876% [at 28 µM].

For `Cc1cccc2oc(NC3=NC(c4[nH]ncc4Cl)C4=C(CCCC4=O)N3)nc12` (stereo not given), the Potency was “inactive”.

These molecules were tested against Retinaldehyde dehydrogenase 3 (Homo sapiens) (UniProt P47895) (assay: qHTS for Inhibitors of the Aldehyde Dehydrogenase Family (ALDH1A3) Primary screen (AID 2061315;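 note: plate controls were DMSO vehicle for no effect and reference inhibitor for full effect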)). Conditions: ALDH inhibition qHTS; series mostly up to 56 µM; activity change, negative = inhibition: at the top concentration.

In order of rising “activity change, negative = inhibition” value:
1. O=C1c2ccccc2C(=O)N1c1ccccc1O  -30.3%
2. CC(=O)c1ccc(-c2csc(N3CCC(C(N)=O)CC3)n2)cc1  -26.9%
3. COc1ccc(NC(=O)c2cnn3c(C)cc(C)nc23)cc1OC  -16.1%
4. FC(F)(F)c1ccc(CNc2nc(-c3ccccc3C(F)(F)F)nc3ccccc23)cc1  -15.6%
5. O=C(OCC#CCSc1nnc(-c2ccc3ccccc3c2)o1)c1cc2ccccc2s1  -10.9%
6. CCC[C@@H]1C[C@@H](C(=O)N[C@H](C(C)Cl)[C@H]2O[C@H](SC)[C@H](O)[C@@H](O)[C@H]2O)N(C)C1 (stereo not given in full)  -10.6%
7. NC(=O)C1CCN(c2nc(-c3ccccc3Cl)cs2)CC1  -8.02%
8. COC/C=C/c1cc(F)c(S(=O)(=O)N2CCN(S(=O)(=O)c3ccc4c(c3)OCCO4)CC2)cc1F  -6.58%
9. COc1ccc(NS(=O)(=O)c2ccccc2C(=O)O)cc1  -5.23%
10. Cc1ccc(N(C)S(=O)(=O)c2ccc3c(c2)CCC(=O)N3)cc1C  -4.88%
11. CNc1nc(C#N)c(-c2cccc3ccccc23)o1  -4.25%
12. COc1ccc(Oc2c(Cl)cnn(-c3cc(C)cc(C)c3)c2=O)cc1  -1.9%
13. COc1ccc(Cn2ncc3c4sc(C)cc4n(C)c3c2=O)cc1F  -1.85%
14. O=C(Nc1ccc(Cl)c(Cl)c1)Nc1nc(-c2ccncc2)cs1  -1.66%
15. COc1cccc(NS(=O)(=O)c2ccc(C)cc2)c1C(=O)Nc1nc(-c2ccccc2)cs1  -0.748%
16. O=C(Nc1ccc(-c2nc3ccccc3[nH]2)cc1)c1ccc2sccc2c1  -0.728%
17. Cc1cnc(-c2ccccc2C(C)C)nc1NCc1ccc(C(N)=O)cc1  -0.57%
18. CCN(CC)CCn1c(-c2ccccc2)nc2c(NCCOC)nc(C)nc21  0.174%
19. CN(CCC1CCCO1)c1ncnc2ccc(-c3ccc4c(c3)OCO4)cc12 (stereo not given)  0.818%
20. Cc1nc(CNc2ncnc3ccc(-c4ccc(CO)o4)cc23)cs1  0.86%
21. CC(=O)Nc1sc2c(c1-c1nc3ccccc3s1)CCCN(C(C)C)C2  1.56%
22. CNc1nc(-c2cccc3ccccc23)ccc1C#N  1.82%
23. CC(=O)Nc1ccc(NC(=O)c2cnn3c(C)cc(C)nc23)cc1  3.39%
24. O=S(=O)(NCC1CC1)c1ccc(Nc2nccc(N3CCCc4cc(O)ccc43)n2)cc1  3.61%
25. Cn1nnnc1Sc1ncnc2scc(-c3ccc4ccccc4c3)c12  3.94%
26. N#Cc1nc(-c2cccc3ccccc23)oc1NC1COC1  4.1%
27. CCCn1c(-c2ccc(F)cc2)nc2c(NCC(C)(C)CN(C)C)nc(C)nc21  4.12%
28. CCC(CC)C(=O)NCCc1nc2ccccc2n1CCOc1ccc(C)cc1  5.25%
29. CC(C)(C)OC(=O)Cc1nnc(-c2nc3ccccc3[nH]2)s1  5.94%
30. Cc1cc(C)nc(NC(=S)N2CCN(c3nccc(C(F)(F)F)n3)CC2)c1  7.06%
31. O=C(Nc1nnc(-c2ccco2)o1)c1ccncc1  9.46%
32. Cc1ccnc(NC(=S)NC2CCCN(c3cccc(C(F)(F)F)c3)C2)c1 (stereo not given)  13.5%
33. O=C(Nc1ncc(Cc2ccccc2)s1)c1ccc(-c2cccc([N+](=O)[O-])c2)o1  15.1%
34. Cc1cc(C(=O)Nc2ccc(NC(=O)Cc3ccc(Cl)c(Cl)c3)cc2)no1  15.2%
35. c1c[nH]c(CNc2ncnc3ccc(-c4ccc5c(c4)OCO5)cc23)n1  17.5%
36. C#CCCC(=O)Nc1sc2c(c1-c1nc3ccccc3s1)CCNC2  20.4%
37. CC(C)(C)OC(=O)N1CCN(c2ccc(NCc3nnc(-c4ccc(C#N)cc4)o3)cc2)CC1  20.5%

For `C[C@@H]1CC[C@]2(C(=O)O)CC[C@]3(C)C(=CCC4[C@@]5(C)C[C@@H](O)[C@H](O)[C@@](C)(CO)C5CC[C@]43C)C2[C@H]1C` (stereo not given in full), the “activity change, negative = inhibition” value was 0.49% [at 28 µM].

For `Cc1cccc2oc(NC3=NC(c4[nH]ncc4Cl)C4=C(CCCC4=O)N3)nc12` (stereo not given), the Potency was “inactive”.
